Screening data (PubChem BioAssay)
Rab9 prom act: activates the Rab9 promoter. actives 2.8% (n = 320,000). Potency, µM (series often up to 9.22 µM), for inactives: top-dose activation, negative = inhibition, usual class: activators. Huh7 Rab9 promoter-luciferase reporter, luminescence, 24 h; also: % of control where 0% means no effect; nearly all actives have a fitted effect of over 60% in size
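Luminescence read-out: Huh7 cells stably expressing Rab9-luciferase, treated 24 h with compound at 37 °C, then lysed with luciferase reagent for 10 min at ambient before reading.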
SMN2 splice up: enhancers of SMN2 splice variant expression. HEK293 SMN2-luciferase splicing reporter, luminescence, 30-36 h. AID 1458. Potency, µM (doses to about 46.1 µM), without a hit: at the top dose activity change, positive = activation, usual class: activators. actives 2.8% (n = 210,000); also: % of control where 0% means no effect; nearly all actives have a fitted effect of over 55% in size
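qHTS luciferase splicing reporter: luminescence rises when SMN2 exon 7 is included in transfected HEK293 cells. Compound exposure lasted 30-36 h at 37C, with 4.5 mM final sodium butyrate as control, followed by a ONE-Glo read.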
FLuc counter: inhibits or activates purified firefly luciferase, miR-21 counter-screen. P08659. purified FLuc, Km substrates, luminescence inhibition. Potency, µM (doses to about 57.5 µM), for inactives: at the top dose activity change, negative = inhibition, usual class: inhibitors. actives 6.9% (n = 360,000);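 also: plate controls were vehicle for no effect and reference inhibitor for full effect; nearly all actives have a fitted effect of over 55% in size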
Target sequence (P08659 whole entry, looked up): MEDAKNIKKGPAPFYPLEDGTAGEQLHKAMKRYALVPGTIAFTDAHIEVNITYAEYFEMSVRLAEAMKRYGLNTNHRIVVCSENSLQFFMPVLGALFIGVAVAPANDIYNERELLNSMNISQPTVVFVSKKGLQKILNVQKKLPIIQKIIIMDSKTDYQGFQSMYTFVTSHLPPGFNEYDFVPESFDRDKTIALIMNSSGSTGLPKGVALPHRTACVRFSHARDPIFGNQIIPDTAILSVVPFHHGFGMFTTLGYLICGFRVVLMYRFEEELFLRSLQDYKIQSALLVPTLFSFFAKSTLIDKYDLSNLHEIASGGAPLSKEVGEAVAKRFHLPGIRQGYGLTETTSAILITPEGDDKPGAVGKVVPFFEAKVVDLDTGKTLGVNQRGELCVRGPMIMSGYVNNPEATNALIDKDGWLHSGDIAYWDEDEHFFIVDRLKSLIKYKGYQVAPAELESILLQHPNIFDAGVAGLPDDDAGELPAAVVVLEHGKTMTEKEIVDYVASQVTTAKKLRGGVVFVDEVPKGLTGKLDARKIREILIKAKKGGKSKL
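Biochemical qHTS of compounds, final roughly 60 µM downward over six points, against 10 nM purified firefly luciferase using Km concentrations of substrates (10 uM D-luciferin, 10 uM ATP) in Tris acetate pH 7.5 buffer; luminescence output.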
ELG1 genotox: inducers of genotoxicity in HEK293T ELG1-luciferase cells. HEK293T ELG1-luciferase reporter, luminescence, 16 h. Potency, µM (top dose mostly 46 µM), inactives show top-dose activity change, positive = activation, most hits filed as activators. actives 1.3% (n = 330,000). AID 504466; also: % of control where 0% means no effect; nearly all actives have a fitted effect of over 60% in size
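After overnight (16 hr) compound treatment at 37 °C, ELG1-luciferase HEK293T cells were lysed with ONE-Glo; luminescence quantified 30 min later at room temperature.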
KinaseGlo FLuc: blocks Kinase-Glo luciferase, a counter-screen artifact; Q27757; Kinase-Glo luciferase, ATP luminescence, 8 min; Potency, µM (highest dose often 38.3 µM), for the others: at the top dose activity change, negative = inhibition, most hits filed as inhibitors; actives 0.28% (n = 200,000); also: % is scaled to controls: 0 for no effect and ±100 for the full control effect; nearly all actives have a fitted effect of over 60% in size
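Substrate mix (final 50 mM imidazole pH 7.2, 50 mM KCl, 7 mM MgCl2, 10 uM ATP, 0.01% Tween 20, 0.05% BSA) plus pin-tool compound, then Kinase-Glo detection mix; 8 min ambient, luminescence read.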
NPC1 prom act: NPC1 promoter activation; Huh7 NPC1 promoter luciferase reporter, 24 h; Potency, µM (top dose mostly 9.22 µM), for the others: top-dose activation, most hits filed as activators; actives 2.4% (n = 320,000); also: % of control where 0% means no effect; nearly all actives have a fitted effect of over 60% in size
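Cells: Huh7 expressing luciferase under the NPC1 promoter, 1500/well. Seeded 2 h, compound added, incubated 24 h at 37 °C. Luciferase reagent, 10 min ambient, then luminescence.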
* marks the source's active call; other numbers are inactive results. Hits are enriched below; roughly 7.3% of the tested compounds scored in any of these assays. Calls follow the shape of the dose curve; as a rule, active = well fitted curve in the direction sought with a large enough effect; inconclusive = small, poorly fitted or top-dose-only effect, or another doubt; inactive = no such curve, though single readings can be large; an effect the other way counts as inactive or inconclusive. Potency is read from the fitted curve at half-maximal effect.

How did Cc1ccccc1-c1noc(-c2ccccc2C(=O)NCC2CCCO2)n1 (configuration not stated) do in these assays?
Rab9 prom act: -1%; FLuc counter: 15µM*; ELG1 genotox: -8%; NPC1 prom act: 1%

What do the screens show for `CC1CN(C(=O)N2CCC(C(=O)NC3CCCCCC3)CC2)c2cc(Cl)ccc2O1` (configuration not stated)?
FLuc counter: -1%

What do the screens show for `COC(=O)N[C@@H](/C=C/c1ccccc1)/C(C(=O)OC)=C(\C)NCc1ccccc1`?
SMN2 splice up: 5%; KinaseGlo FLuc: -1%

What do the screens show for `Cc1cccc(NC(=O)Nc2ccccn2)c1C`?
Rab9 prom act: 4µM*; FLuc counter: 9.5µM*; ELG1 genotox: 13%; NPC1 prom act: inconclusive

What do the screens show for `N#CC1=C2SCN(c3ccccc3)CN2C(=O)CC1c1ccccc1Cl` (configuration not stated)?
Rab9 prom act: -1%; SMN2 splice up: -1%; FLuc counter: inconclusive; ELG1 genotox: 5%; KinaseGlo FLuc: -2%; NPC1 prom act: -2%

What do the screens show for `COc1cccc(NC(=O)COc2ccc(Br)c(C)c2)c1`?
Rab9 prom act: 11%; FLuc counter: 19µM*; ELG1 genotox: 15%; NPC1 prom act: -1%

How did COc1cccc2cc(/C(=N/O)c3ccc(Br)cc3)oc12 do in these assays?
Rab9 prom act: 0%; SMN2 splice up: -27%; FLuc counter: 1%; ELG1 genotox: -1%; KinaseGlo FLuc: 2%; NPC1 prom act: 1%

What do the screens show for `Cc1ccccc1Nc1nc(N)nc(CSc2nnnn2C)n1`?
Rab9 prom act: 2.5µM*; SMN2 splice up: 13µM*; FLuc counter: inconclusive; ELG1 genotox: inconclusive; KinaseGlo FLuc: -7%; NPC1 prom act: 3.5µM*

How did COc1ccc(S(=O)(=O)Nc2ccc3c(c2)N(C(C)=O)CCC3)cc1F do in these assays?
FLuc counter: -9%

What do the screens show for `O=C(COC(=O)C12CC3CC(CC(O)(C3)C1)C2)Nc1ccc(Br)cc1F`?
Rab9 prom act: 3.5µM*; ELG1 genotox: inconclusive; NPC1 prom act: inconclusive

How did COc1ccc(S(=O)(=O)Nc2ccc3c(c2)CCCN3S(=O)(=O)c2ccc(C)cc2)cc1F do in these assays?
FLuc counter: -1%

What do the screens show for `COc1ccc(NC(=O)Nc2nnc(C(C)C)s2)cc1`?
Rab9 prom act: inconclusive; SMN2 splice up: 26%; FLuc counter: 21µM*; ELG1 genotox: inconclusive; KinaseGlo FLuc: -2%; NPC1 prom act: 3.5µM*

Results for COC(=O)c1sc(N2C(=O)c3oc4cc(C)c(C)cc4c(=O)c3C2c2ccccc2F)nc1C (configuration not stated) ?
SMN2 splice up: 20%; FLuc counter: -2%

How did CCN1CCN(c2csc3ccc(Cl)cc3c2=O)CC1 do in these assays?
FLuc counter: 15µM*

What do the screens show for `FC(F)(F)Oc1ccc(Nc2nc3ccccc3o2)cc1`?
Rab9 prom act: inconclusive; SMN2 splice up: inconclusive; FLuc counter: 8.5µM*; ELG1 genotox: inconclusive; KinaseGlo FLuc: -5%; NPC1 prom act: 2.5µM*

Results for CC(=O)c1ccc(N2CCN(C(=O)Nc3cn(CC(C)C)c(=O)c4ccccc34)CC2)cc1 ?
FLuc counter: 3%

Results for CCc1cc2c(=O)[nH]c(-c3ccccn3)nc2s1 ?
Rab9 prom act: inconclusive; SMN2 splice up: 10µM*; FLuc counter: 6µM*; ELG1 genotox: inconclusive; KinaseGlo FLuc: -5%; NPC1 prom act: 4.5µM*

What do the screens show for `CCOC(=O)c1nc(NCc2ccccc2)sc1C`?
Rab9 prom act: 24%; FLuc counter: inconclusive; ELG1 genotox: 12%; NPC1 prom act: 19%

How did CSCC(=O)N1CCCC(CNC(=O)c2ccc(-c3ccccc3)cc2)C1 (configuration not stated) do in these assays?
Rab9 prom act: -2%; FLuc counter: 21µM*; ELG1 genotox: -6%; KinaseGlo FLuc: 2%; NPC1 prom act: 2%

How did CCN(CC)c1ccc2cc(-c3nc(-c4ccccc4)no3)c(=O)oc2c1 do in these assays?
FLuc counter: 6µM*

Results for Cc1cc(NC(=O)c2ccccc2)sc1C ?
SMN2 splice up: 11µM*; FLuc counter: 3.4µM*; KinaseGlo FLuc: 11µM*

Results for CN1CCC2(CC1)CCN(C(=O)c1cc(C(F)(F)F)cc(C(F)(F)F)c1)CC2 ?
SMN2 splice up: 1%; KinaseGlo FLuc: 1%

What do the screens show for `Cc1c(Cl)cccc1NC(=O)c1ccc2c(c1)CCCN2S(C)(=O)=O`?
SMN2 splice up: -6%; FLuc counter: -7%

What do the screens show for `CC(C)(C)c1ccc(C(=O)Nc2nc3nc(-c4ccccc4)cc(=O)n3[nH]2)cc1`?
SMN2 splice up: -5%; FLuc counter: inconclusive

How did Cc1ccc(C(=O)N(C)c2nnc(-c3ccncc3)s2)cc1 do in these assays?
Rab9 prom act: inconclusive; SMN2 splice up: 30%; FLuc counter: 17µM*; ELG1 genotox: 13%; KinaseGlo FLuc: -2%; NPC1 prom act: inconclusive

How did O=C(CNC(=O)c1cccs1)N/N=C/c1c(F)cccc1Cl do in these assays?
Rab9 prom act: 16%; FLuc counter: 21µM*; ELG1 genotox: inconclusive; NPC1 prom act: 13%

How did CC(=C\c1ccccc1)/C=C1/SC(=S)N(CCCC(=O)O)C1=O do in these assays?
Rab9 prom act: -20%; FLuc counter: 27µM*; ELG1 genotox: -1%; NPC1 prom act: -15%

Results for Cn1cc(C(=O)N/N=C/C(Br)=C\c2ccccc2)ccc1=O ?
Rab9 prom act: 11%; SMN2 splice up: 15%; FLuc counter: inconclusive; ELG1 genotox: 14%; KinaseGlo FLuc: -4%; NPC1 prom act: -7%
